Cruzain Triton = inhibitors of Trypanosoma cruzi cruzain with detergent; P25779; purified cruzain, Z-FR-AMC fluorescence, 0.01% Triton; Potency, µM, inactives show max response, negative = inhibition, hits mostly inhibitors; 200,000 tested, 0.43% active;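 also: plate controls were neutral wells for no effect and buffer without enzyme for full effect; nearly all actives have a fitted effect of over 40% in size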
Target sequence (P25779 123-467 limits assumed): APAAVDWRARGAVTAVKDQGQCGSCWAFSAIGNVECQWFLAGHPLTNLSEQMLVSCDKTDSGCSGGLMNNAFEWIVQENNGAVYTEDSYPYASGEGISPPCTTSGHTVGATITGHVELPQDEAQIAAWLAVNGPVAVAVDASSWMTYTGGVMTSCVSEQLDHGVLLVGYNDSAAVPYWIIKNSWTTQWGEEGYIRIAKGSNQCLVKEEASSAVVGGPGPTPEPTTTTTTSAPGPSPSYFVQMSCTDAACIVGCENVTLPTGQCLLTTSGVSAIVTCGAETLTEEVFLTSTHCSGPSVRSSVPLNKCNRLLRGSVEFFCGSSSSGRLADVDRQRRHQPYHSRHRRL
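Enzyme 1.5 nM, Z-FR-AMC 2 uM, NaOAc 100 mM pH 5.5, DTT 5 mM, Triton X-100 0.01%; 15 min RT compound preincubation; kinetic ex360/em450, 60 s delta.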
NS1 inh = inhibitors of influenza NS1 protein function; Potency, µM (highest dose often 46.1 µM), for inactives: top-dose activity, positive = more growth; 270,000 tested, 0.4% active; calls by dose curve; also: actives are rising curves; nearly all actives have a fitted effect of over 50% in size
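Recovery from NS1-induced slow growth read by OD600 in budding yeast switched to galactose assay medium (pH 6.0, -URA) at 1:100 dilution. Compound 23 nl per well; the matching strain lacking NS1 serves as control.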
Cruzain inh noDet = inhibitors of Trypanosoma cruzi cruzain without detergent; Potency, µM, for the others: max response, negative = inhibition, actives largely listed as inhibitors; AID 1476; purified cruzain, Z-FR-AMC fluorescence, no detergent; P25779; 200,000 tested, 2.3% active;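 also: plate controls were enzyme without inhibitor for no effect and buffer without enzyme for full effect; nearly all actives have a fitted effect of over 40% in size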
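Detergent-free condition (0.00005% Triton X-100) in acetate buffer pH 5.5 with DTT. 1.5 nM enzyme and compound were pre-mixed 15 min, then 2 uM Z-FR-AMC substrate added; reaction progress from fluorescence change between first and third reads (60 s).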
Papain counter = blocks papain protease activity, flagging nonselective cruzain hits. shares compounds with Cruzain Triton. purified papain, Z-FR-AMC fluorescence cleavage. Potency, µM, without a hit: max response, negative = inhibition, hits mostly inhibitors. 410 tested, 41% active;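 also: 0% = no-compound wells and -100% = no-enzyme wells; nearly all actives have a fitted effect of over 35% in size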
Target sequence (P00784 whole entry, looked up): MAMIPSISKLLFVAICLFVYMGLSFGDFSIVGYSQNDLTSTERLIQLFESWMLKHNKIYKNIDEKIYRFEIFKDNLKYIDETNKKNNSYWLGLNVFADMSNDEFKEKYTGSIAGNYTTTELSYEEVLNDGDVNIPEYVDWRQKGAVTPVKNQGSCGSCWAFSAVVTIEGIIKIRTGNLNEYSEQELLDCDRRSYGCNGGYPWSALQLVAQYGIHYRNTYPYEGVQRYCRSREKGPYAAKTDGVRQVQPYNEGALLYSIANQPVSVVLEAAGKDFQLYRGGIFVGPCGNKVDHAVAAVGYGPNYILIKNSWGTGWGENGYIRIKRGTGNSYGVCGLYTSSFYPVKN
* marks the source's active call; other numbers are inactive results; ? = inconclusive; . = not tested or not shown. Only a selection was taken, and hits are over-represented in it overall. Unless noted, calls follow the shape of the dose curve; as a rule, active = well fitted curve in the direction sought with a large enough effect; inconclusive = small, poorly fitted or top-dose-only effect, or another doubt; inactive = no such curve, though single readings can be large; an effect the other way counts as inactive or inconclusive. Potency is read from the fitted curve at half-maximal effect.

SMILES	Cruzain Triton	NS1 inh	Cruzain inh noDet	others
CC(=O)OC[C@@]12C(=O)[C@@H](O)[C@@H](C)[C@]3(C[C@@H](c4ccoc4)O[C@@H]3OC(C)=O)[C@H]1CCC[C@]21CO1	3.2%	.	-7.0%
CC1(C(=O)NC2CCCCC2)Cc2ccccc2C(=O)N1Cc1ccc(Cl)cc1 (stereo not given)	-0.9%	.	-1.4%
Cc1ccc(-c2nc(CS(=O)CC(=O)N3CCN(c4ccc(F)cc4)CC3)c(C)o2)cc1 (stereo not given)	-10.1%	16.6%	?
CCOC(=O)c1ccc(N2CSC3=C(C#N)C(c4cccs4)CC(=O)N3C2)cc1 (stereo not given)	-9.3%	-44.8%	-16.4%	Papain counter=2.2%
O=C(N[C@H](Cc1cc(=O)[nH]c2ccccc12)C(=O)O)c1ccc(Cl)cc1	.	5.2%	.
O=C(CN1C(=O)COc2ccc(S(=O)(=O)N3CCOCC3)cc21)N1CCN(c2cccc(C(F)(F)F)c2)CC1	-3.7%	.	?
Cc1cc(-c2nnc(SCC(=O)Nc3nc(-c4ccc(Cl)cc4)cs3)o2)no1	.	1.1%	.
O=C(COc1ccc(F)cc1)NCCc1nc2ccccc2[nH]1	1.58µM*	.	-7.6%	Papain counter=3.55µM*
COc1ccc(Cl)cc1Nc1nc(-c2sc(NC(=O)C(C)(C)C)nc2C)cs1	1.9%	11.8%	-24.4%
CC(C)(C)C(=O)[C@H](C(c1ccccc1)N1CCOCC1)N1CCOCC1 (stereo not given in full)	5.3%	-2.8%	2.5%
Cc1ccc(/C=N/N2CCN(Cc3ccccc3)CC2)s1	1.5%	?	4.8%
COc1ccc(OC)c(-c2csc(NC(=O)Cc3ccccc3)n2)c1	.	0.9%	.
COc1ccc(NC(=O)C2CCCN(C(=O)c3cnn(-c4ccccc4)c3-n3cccc3)C2)cc1 (stereo not given)	-2.9%	.	?
O=C=Nc1ccc(Cl)c(Cl)c1	-0.5%	.	?
Cn1nc(-c2ccccn2)nc2c(=O)n(C)c(=O)nc1-2	.	-32.3%	.
CCOC(=O)CNC(c1ccccc1)c1cc(Br)ccc1NC(=O)c1ccc(Cl)cc1 (stereo not given)	-2.1%	.	-24.7%
CC(C)(C)c1ccc(S(=O)(=O)c2cnc(SCC(=O)Nc3ccc(F)c(Cl)c3)[nH]c2=O)cc1	20µM*	.	-2.6%	Papain counter=2.82µM*
CCn1c2c(c(=N)c3c1CCC3)CCC2	-1.5%	16.6%	-2.3%
N#Cc1nc(Nc2cccc(Br)c2)nc(NC2CCCC2)n1	.	.	.	Papain counter=1.26µM*
Cc1noc(C)c1C(=O)N1CCC2(CC1)CN(c1ccccn1)C2	-4.0%	.	-9.5%
COc1cccc(Cn2c(=O)n(Cc3ccccc3)c(=O)c3c2c2cc(OC)ccc2n3C)c1	-0.4%	.	8.3%
CCC(=O)C(C(=O)OC)[C@H](CCc1ccccc1)NC(=O)OC (stereo not given in full)	4.2%	.	-6.1%
COc1ccccc1N1CCN(C(=O)C2CCN(S(=O)(=O)Cc3ccccc3)CC2)CC1	-7.3%	.	?
CCOc1ccc(NC(=O)c2ccc(CNc3c(NC4CCCCC4)c(=O)c3=O)cc2)cc1	0.1%	4.6%	3.98µM*	Papain counter=7.7%
CC1CCC(NC(=O)c2ccc(CS(=O)(=O)c3ccc(Cl)cc3)o2)CC1 (stereo not given)	-5.5%	.	13.3%
SMILES	Cruzain Triton	NS1 inh	Cruzain inh noDet	others
Cc1cc(Cl)ccc1N(CC(=O)NCc1ccc2c(c1)OCO2)S(C)(=O)=O	.	-1.1%	.
N#Cc1c(N2CCOCC2)nc(-c2ccco2)c2c1CCCC2	12.6µM*	1.0%	10µM*	Papain counter=5.62µM*
Cc1nnc(N2CCCC(C(=O)Nc3cccc(C(F)(F)F)c3)C2)c2nn(-c3ccccc3)c(C)c12 (stereo not given)	-6.6%	.	7.5%
CCOc1ccccc1CNC(=O)CCn1ccc2cc(S(=O)(=O)N3CCC(C)CC3)ccc21	-7.2%	.	10.8%
Cc1ccc(-n2ccnc(NCCc3ccc(S(N)(=O)=O)cc3)c2=O)c(C)c1	-23.4%	.	-12.7%
CCCCNC(=O)Cn1c(SCc2cccc(C)c2)nc2ccncc21	.	.	.	Papain counter=-14.9%
O=C1/C(=C\c2ccco2)SC(=S)N1Cc1ccccc1	-29.1%	2.0%	-16.5%
O=C(Oc1ccccc1)N1CCC2(CCCN(c3ccc(-c4ccccc4)cc3)C2)CC1	0.4%	.	12.6µM*
O=C(c1ccco1)N(Cc1ccc2c(c1)OCO2)Cc1cc2cc3c(cc2[nH]c1=O)OCO3	.	1.6%	.
Cc1ccccc1CN1C(=O)c2ccccc2Sc2ccc(C(=O)NCc3cccs3)cc21	0.4%	.	?
COCCn1c(=O)c(-c2ccc(Cl)cc2)nc2cnc(OC)nc21	-4.4%	.	15.7%
O=[N+]([O-])c1ccc(COc2ccc(-c3[nH]ncc3-c3ccc(Cl)cc3)c(O)c2)cc1	5.2%	19.7%	?
CCOc1ccc2[nH]c(=O)c(CN(Cc3nnnn3Cc3ccco3)C3CCCCC3)cc2c1	6.31µM*	?	10µM*	Papain counter=-9.4%
Cc1cc(=O)oc2cc(OCc3ccc(C(=O)N4CCN(c5ccccc5)CC4)cc3)ccc12	-5.0%	?	-28.1%
O=C(NCCc1ccc(Cl)cc1)C1CCN(S(=O)(=O)c2ccc3[nH]ccc3c2)CC1	-5.1%	.	?
COc1ccc(C2=C(C)C(=O)N(Cc3ccc(C(=O)NCc4ccc(C)cc4)cc3)S2(=O)=O)cc1	-7.0%	.	-15.7%
O=C(NCCc1nc2ccccc2n1Cc1ccccc1F)c1ccc(F)cc1	3.16µM*	.	7.9%	Papain counter=-9.4%
N#C/C(=C\c1cc(Br)c(O)c(Br)c1)c1nc2ccccc2c(=O)[nH]1	-2.5%	.	2.7%
CNc1oc(Cc2ccccc2)nc1S(=O)(=O)c1ccccc1	3.16µM*	2.2%	3.16µM*	Papain counter=28.2µM*
N#Cc1ccccc1-c1cncnc1NCc1cccnc1	-2.7%	.	1.3%
Cc1cc(C)n(S(=O)(=O)c2ccc(Cl)c(Cl)c2Cl)n1	0.1%	-42.4%	-1.7%
c1ccc2c([C@@H]3CCN(CCN4CCOCC4)C3)c[nH]c2c1	0.0%	1.8%	3.4%
CCCCC(=O)N(C)C	4.8%	.	0.6%
Cn1ncnc2c(=O)n(C)c(=O)nc1-2	1.26µM*	-93.7%	1.26µM*	Papain counter=11.0%
CC(NC(=O)c1ccc(F)cc1)c1nc2ccccc2n1Cc1ccccc1F (stereo not given)	0.1%	-14.8%	3.0%
SMILES	Cruzain Triton	NS1 inh	Cruzain inh noDet	others
O=C1NN(c2ccc(Cl)c(Cl)c2)C(=O)/C1=C/c1cccc(OC(=O)c2cccs2)c1	20µM*	-3.6%	6.9%	Papain counter=17.8µM*
COc1ccc(S(=O)(=O)N2CCC(Oc3ccc(-n4cnnn4)cc3)CC2)cc1OC	-3.0%	.	?
CNc1nc(C#N)nc(Nc2ccccc2)n1	.	.	.	Papain counter=2.24µM*
Cc1ccc(NS(=O)(=O)c2ccc(-c3cc(C)no3)cc2)c(Br)c1	-7.8%	.	-10.9%
COc1ccc(C(=O)C(C)OC(=O)CNC(=O)C2CCCCC2)cc1 (stereo not given)	.	.	.	Papain counter=11.2µM*
COc1cccc(CSc2nc3sc(C)c(C)c3c(=O)n2Cc2ccco2)c1	-2.9%	4.0%	25.1µM*
Cc1ccc(-c2csc(C3C(N)=NC(S)=C(C#N)C34CCCCC4)n2)cc1 (stereo not given)	-9.3%	?	15.8µM*
COC(=O)NC(CCc1ccccc1)C(C(=O)OC)C(=O)OC (stereo not given)	0.4%	.	4.4%
CC1CCN(C(=O)c2ccc(N(C)S(C)(=O)=O)cc2)CC1	7.1%	1.2%	12.9%
CN(C)CC[C@@H](C(=O)C(C)(C)C)c1ccccn1	-4.2%	-1.0%	-0.9%
NC(=O)C1(N2CCCCC2)CCN(C(=O)Nc2ccc(Cl)c(Cl)c2)CC1	-1.0%	.	-1.6%
COc1ccc(-c2nc3cnc(OC)nc3n(-c3ccccc3)c2=O)cc1	2.9%	.	5.5%

Source: PubChem BioAssay (National Center for Advancing Translational Sciences (NCATS))
